# Unmarked numbers belong to inactive results. Active and inactive are the calls of the source. Calls come from the whole dose curve; as a rule, active = well fitted activation curve with a large enough effect; inconclusive = small, poorly fitted or top-dose-only effect; inactive = no such curve, though single readings can be large or run the other way.
# Experiment: Confirmatory qHTS for Identification of Small Molecule Activators of Huntingtin-Antisense Promoter Activity
# Settings: HEK293 HTT-AS promoter firefly luciferase reporter, 24 h; series mostly up to 57.5 µM; activity change, positive = activation: at the top concentration
# In short: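 2,500 luciferase reporter HEK293 cells/well; 24 h culture; cpds up to 57.5 uM final, PTC124 50 uM ctrl; 24 h, 37C; Dual-Glo FLuc reagent, 10 min RT; lum. Norm.: vehicle 0%, zero RLU -100%.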
# Potency is the fitted concentration of half-maximal effect.
Compound,"activity change, positive = activation [%]",Potency
COc1ccccc1CCNC(=O)C(=O)NCC(c1cccs1)S(=O)(=O)c1ccccc1 (stereo not given),-27,–
CCCOCc1cc(CN2CCN(c3cccc(Cl)c3)CC2)c(O)c2ncccc12,-37.8,–
COc1ccc(S(=O)(=O)NCCc2sc3nc(-c4ccc(C)cc4)nn3c2C)cc1F,-64.4,–
Cc1cc(C)c(S(=O)(=O)NCCc2csc3nc(-c4ccc(Cl)cc4)nn23)c(C)c1,-37.2,–
COc1ccc(Nc2nc(-c3ccc(C)cc3)nc3ccccc23)c(OC)c1,19,–
CCOc1ccc(NC(=O)c2ccc(F)c(S(=O)(=O)NCc3ccc4c(c3)OCO4)c2)cc1,-56.8,–
Cc1cc(C)c(/C=C/c2onc(C)c2S(=O)(=O)N2CCC(C(=O)NCc3ccco3)CC2)c(C)c1,-29.2,–
O=C(Nc1nc2cccc(-c3ccc(CN4CCS(=O)(=O)CC4)cc3)n2n1)C1CC1,–,8.49 µM (active)
CCCOC(=O)c1cccc(NC(=O)c2c(-c3ccccc3Cl)noc2C)c1,-33.5,–
COc1ccc(NS(=O)(=O)c2ccc(N3CCCCS3(=O)=O)cc2)cc1Cl,-94,–
Cc1cc(C)cc(N2C(=O)CSC23C(=O)N(Cc2c(F)cccc2Cl)c2ccccc23)c1 (stereo not given),-34.4,–
Cc1ccc(C)c(-n2nnc(C(=O)Nc3ccc(Br)cc3)c2C)c1,-81.3,–
O=C(NCc1cccnc1)C(=O)NCC(c1cccnc1)N1CCN(c2ccccc2F)CC1 (stereo not given),-8.55,–
COc1cccc(C2=CC(c3cc(Br)ccc3F)n3nnnc3N2)c1 (stereo not given),-35.3,–
CCC(C(=O)NCCc1cc(OC)ccc1OC)n1nc(C)c2c(C)n(-c3ccccc3)nc2c1=O (stereo not given),-49.5,–

# From PubChem BioAssay AID1508622 (National Center for Advancing Translational Sciences (NCATS), 2021)
